These results are taken from PubChem BioAssay (Tox21).

Structures are written as SMILES. Where “and” joins values, the source holds several entries; their conditions need not be identical. Identical values can stand only once. Inconclusive results are not listed. Entries that show only a call come without a potency. A structure can be active in one record and inactive in another. Calls of active or inactive are those of the source. Calls follow the shape of the dose curve; as a rule, active = well fitted cell-killing curve with a large enough effect in the repeat runs; inconclusive = weak or mixed curves, or effect the other way; inactive = no such curve, though single readings can be large or run the other way.
Potency is read from the fitted curve at half-maximal effect.

The nature of this test: qHTS assay for identifying genotoxic compounds that show differential cytotoxicity against isogenic chicken DT40 cell lines with known DNA damage response pathways - Rev3 mutant cell line (AID 743014). Also: nearly all actives have a fitted effect of over 55% in size. The following applies: chicken DT40 Rev3-/- viability, CellTiter-Glo, 40 h; series mostly up to 68.4 µM. The source says:
National Center for Advancing Translational Sciences [NCATS]
NIH Chemical Genomics Center [NCGC]
U.S. Environmental Protection Agency [EPA]
National Institutes of Environmental Health Sciences [NIEHS]
National Toxicology Program [NTP]
U.S. Food and Drug Administration [FDA]
DNA repair pathways play a critical role in cellular homeostasis by repairing DNA damage induced by endogenous processes and xenobiotics. Isogenic chicken DT40 cell lines deficient in different DNA repair pathways can be used to identify genotoxic compounds and aid in characterizing the nature of the DNA damage induced. Two DNA repair-deficient cell lines with disrupted genes, Rad54/Ku70 or Rev3, were used to screen the Tox21 10K compound library. Possible genotoxicity was based on the presence of a significant increase in cytotoxicity in one or more of the DNA repair-deficient cell lines compared to that observed in the parental DNA repair-proficient cell line. CellTiter Glo viability assay (Promega, Madison, WI) was used to measure cell viability in these cells after compound treatment. This assay includes the data from the Rev3 mutant cell line.
Tox21 Assay Protocol Summary:
300 DT40 mutant cells in 5 uL/well were dispensed into white, solid-bottom 1536-well plates using a Multidrop Combi (ThermoFisher Scientific, Waltham, MA) dispenser. After the assay plates were incubated at 37 C/5% CO2 for approximately 0.5 hour, 23 nL of compounds dissolved in DMSO, positive controls or DMSO only was transferred into the assay plate by a pintool work station (Kalypsys, San Diego, CA). The assay plates were incubated at 37 C/5% CO2 for 40 hours. After 5 uL per well of CellTiter-Glo reagent was added into each well of the assay plates, the plates were incubated for 30 min at room temperature and the luminescence intensity of the plates was measured using a ViewLux (PerkinElmer, Shelton, CT) plate reader.
As to `Cc1cccc(N)c1C`, the Potency result is “inactive”.

Consider `NNc1ccccc1`, for which the Potency entry was “inactive and 60.4 µM (active)”.

Take `Cc1cccc(C)c1N`: the Potency entry is “inactive”.

Consider `Nc1ncc([N+](=O)[O-])s1`, for which the Potency entry was “inactive”.

With `C[C@H]1C(=O)O[C@@H]2CCN3CC=C(COC(=O)[C@](C)(O)[C@]1(C)O)[C@H]23`, the Potency result is “inactive and 15.4 µM (active)”.

With `CC(C)c1cccc(C(C)C)c1O`, the Potency result is “inactive”.

On to `O=C(O)c1cc(Oc2ccc(C(F)(F)F)cc2Cl)ccc1[N+](=O)[O-]`, for which the Potency entry is “inactive”.

As to `C[C@]12CC[C@H](O)CC1=CC[C@@H]1[C@@H]2CC[C@]2(C)C(=O)CC[C@@H]12`, the Potency was 26.6 µM (active) and 68.7 µM (active) and 54.5 µM (active).

As to `CNC(=O)Oc1cccc2ccccc12`, the Potency result is “inactive”.

Turning to `CNC(=O)O/N=C/C(C)(C)S(C)(=O)=O`, the Potency result was “inactive”.

Take `O=S(=O)(O)OOS(=O)(=O)O`: the Potency result is “inactive”.

In the case of `OCC(O)CCl` (stereo not given), the Potency entry is “inactive”.

Regarding `C=CCN=C=S`, the Potency was 62.5 µM (active).

As for `OCc1ccco1`, the Potency entry was “inactive”.

For `CCOP(=S)(OCC)Oc1cc(C)nc(C(C)C)n1`, the Potency result was “inactive”.

Consider `Oc1ccc(Cl)cc1`, for which the Potency entry was “inactive”.

`O=[N+]([O-])c1ccc(Cl)cc1`: the Potency result is “inactive”.

As to `CN1C(=O)CCS(=O)(=O)C1c1ccc(Cl)cc1` (stereo not given), the Potency result is “inactive”.

On to `Cc1cccc(N)c1`, for which the Potency entry is “inactive”.

With `O=P1(NCCCl)OCCCN1CCCl` (stereo not given), the Potency entry is “inactive”.

Turning to `CC(=O)/C=C/c1ccccc1`, the Potency entry is “inactive”.

Regarding `O=C(O)Cc1ccccc1`, the Potency result is “inactive”.

Turning to `CN(C)CCC#N`, the Potency entry was “inactive”.

On to `Nc1cccc(Cl)c1`, for which the Potency entry was “inactive”.

Consider `O=C(O)CCCc1ccc(N(CCCl)CCCl)cc1`, for which the Potency is 1.88 µM (active) and 2.18 µM (active) and 43.3 nM (active).

As for `CC12CC1(C)C(=O)N(c1cc(Cl)cc(Cl)c1)C2=O` (stereo not given), the Potency was 24.3 µM (active).

Turning to `C=C(C)C(=O)OCC(CC)CCCC` (stereo not given), the Potency entry is “inactive”.

Turning to `Cc1ccc(O)c(C)c1`, the Potency result is “inactive”.

For `O=C(O)C1C(C(=O)O)C2(Cl)C(Cl)=C(Cl)C1(Cl)C2(Cl)Cl` (stereo not given), the Potency entry is “inactive”.

Turning to `CNC(=O)O/N=C(\SC)C(=O)N(C)C`, the Potency was 61.1 µM (active).

Take `CC[N+](=O)[O-]`: the Potency entry is “inactive”.

As to `N#CN=C(N)N`, the Potency result was “inactive”.

As to `CSc1nnc(C(C)(C)C)c(=O)n1N`, the Potency entry was “inactive”.

As for `O=C/C=C/c1ccccc1`, the Potency entry was “inactive”.

Turning to `Clc1cnc(Oc2ccc(Oc3ncc(Cl)cc3Cl)cc2)c(Cl)c1`, the Potency entry is “inactive”.

Consider `c1ccc2c(c1)CCCC2`, for which the Potency entry was “inactive”.

With `FC(F)(F)c1ccc(Cl)cc1`, the Potency entry is “inactive”.

On to `CNc1cnn(-c2cccc(C(F)(F)F)c2)c(=O)c1Cl`, for which the Potency result was “inactive and 61.1 µM (active)”.

Regarding `CCNc1nc(Cl)nc(NC(C)C)n1`, the Potency entry was “inactive”.

`Cl[C@H]1OCCO[C@@H]1Cl`: the Potency result was “inactive”.
